NPSR antagonist: neuropeptide S receptor (human) antagonism, cAMP; AID 1461; CHO-NPSR cells, cAMP TR-FRET, antagonist mode; Q6W5P4; 220,000 compounds, 1% hits; Potency, µM (doses to about 38.3 µM), inactives show at the top dose activity change, negative = inhibition, most hits filed as inhibitors; further: potency means the concentration at half of the fitted maximal effect; nearly all actives have a fitted effect of over 50% in size
Target sequence (Q6W5P4 whole entry, looked up): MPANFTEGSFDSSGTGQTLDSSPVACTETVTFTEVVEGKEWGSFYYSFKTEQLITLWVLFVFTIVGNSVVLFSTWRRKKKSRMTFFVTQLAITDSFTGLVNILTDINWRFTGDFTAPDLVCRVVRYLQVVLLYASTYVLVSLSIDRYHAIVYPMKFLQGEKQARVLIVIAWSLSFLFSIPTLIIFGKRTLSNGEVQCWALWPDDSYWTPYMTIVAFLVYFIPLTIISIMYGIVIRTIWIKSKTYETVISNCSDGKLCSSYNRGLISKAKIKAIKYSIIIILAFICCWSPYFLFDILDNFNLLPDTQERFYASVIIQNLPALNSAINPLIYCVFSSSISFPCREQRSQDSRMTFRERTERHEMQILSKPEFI
GoLoco inh red: RGS12 GoLoco-Gai1 interaction inhibition | P63096 | Gai1:RGS12 GoLoco peptide FP, rhodamine, 10 min | Potency, µM (highest dose often 61.6 µM), for inactives: at the highest dose activity, negative = inhibition, most hits filed as inhibitors | 230,000 compounds, 0.44% hits; active means well fitted inhibition curve with a large enough effect, not every such curve was filed as active; inactive means no such curve, though single readings can be large or run the other way; further: potency means the concentration at half of the fitted maximal effect; nearly all actives have a fitted effect of over 30% in size
Target sequence (P63096 whole entry, looked up): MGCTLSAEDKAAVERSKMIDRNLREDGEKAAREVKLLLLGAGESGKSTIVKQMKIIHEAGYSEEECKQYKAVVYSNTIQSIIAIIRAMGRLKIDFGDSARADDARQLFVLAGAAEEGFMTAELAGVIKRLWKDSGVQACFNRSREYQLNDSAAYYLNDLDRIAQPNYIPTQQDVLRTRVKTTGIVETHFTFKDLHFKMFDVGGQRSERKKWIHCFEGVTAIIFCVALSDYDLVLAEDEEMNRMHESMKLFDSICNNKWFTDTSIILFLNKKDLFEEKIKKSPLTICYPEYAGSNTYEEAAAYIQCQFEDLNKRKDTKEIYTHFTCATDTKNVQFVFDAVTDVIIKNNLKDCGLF
JMJD2E inh: inhibitors of human JMJD2E histone demethylase. B2RXH2. JMJD2E catalytic domain, FDH-coupled NADH fluorescence (FDH is formaldehyde dehydrogenase). Potency, µM (series often up to 57.1 µM), for the others: at the top dose activity change, negative = inhibition, most hits filed as inhibitors. 230,000 compounds, 1.6% hits. AID 2147; active means well fitted inhibition curve with a large enough effect, not every such curve was filed as active; inconclusive means small, poorly fitted or top-dose-only effect, or another doubt; inactive means no such curve, though single readings can be large or run the other way;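 further: potency means the concentration at half of the fitted maximal effect; 0% = wells with enzyme and -100% = buffer wells without enzyme; nearly all actives have a fitted effect of over 50% in size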
FBPA coupling cs: inhibits coupling enzyme system, counter-screen for aldolase hits. activity change, negative = inhibition, % at 58.2 µM, hits read low. 290,000 compounds, 0.67% hits. coupling enzyme system counterscreen, AmpLite Red fluorescence; in the data active means activity change below about -30%
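Fluorescence at 525 nm excitation and 598 nm emission measured inhibition of the coupled detection system without aldolase. Compounds (at 57.5 uM final) were preincubated 10 min at room temperature with coupling enzyme reagent before a 20 min substrate/AmpLite Red step.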
ALDH1A1 inh: inhibitors of human aldehyde dehydrogenase 1A1 | P00352 | Purified ALDH1A1, NADH fluorescence, propionaldehyde substrate | Potency, µM (titrated, usually from 75.3 µM), inactives show at the top dose activity, negative = inhibition, hits mostly inhibitors | 220,000 compounds, 7.3% hits | AID 1030; active means well fitted inhibition curve with a large enough effect, not every such curve was filed as active; inconclusive means small, poorly fitted or top-dose-only effect, or another doubt; inactive means no such curve, though single readings can be large or run the other way;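 further: potency means the concentration at half of the fitted maximal effect; plate controls were no enzyme wells and a reference inhibitor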
Sfp PPTase inh: Sfp phosphopantetheinyl transferase inhibition; Biochemical Sfp PPTase activity, qHTS; Potency, µM, without a hit: largest response in the series, negative = inhibition, hits mostly inhibitors; 310,000 compounds, 3.5% hits; AID 1490;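 further: the enzyme is Sfp with the accession as filed and its product quenches rhodamine fluorescence; potency means the concentration at half of the fitted maximal effect; 0% = enzyme reaction without inhibitor and -100% = no enzyme wells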
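Step 1, compound plus 15 nM Sfp-PPTase, 15 min, room temperature. Step 2, add rhodamine-CoA (5 uM) and BHQ-2-YbbR (12.5 uM). Step 3, read 525/598 nm fluorescence at 0 and 30 min.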
Active calls of the source: *; i = inactive; ? = inconclusive; . = no result shown; ! = not confirmed by another sample; [ ] = remark or other dose. Only some compounds are listed: those with a hit (about 8.5% of all), similar ones and a draw of the others. Unless noted, the call rests on the fitted dose curve; in most records, active means well fitted curve in the direction sought with a large enough effect; inconclusive means small, poorly fitted or top-dose-only effect, or another doubt; inactive means no such curve, though single readings can be large; an effect the other way counts as inactive or inconclusive. Unless noted, on the % scale 0 is the no-effect control and ±100 the full control effect.

SMILES	NPSR antagonist	GoLoco inh red	JMJD2E inh	FBPA coupling cs	ALDH1A1 inh	Sfp PPTase inh
COc1ccccc1CNS(=O)(=O)c1ccc2c(c1)CCCN2C(C)=O	.	.	.	-1.4	.	12.3%
O=C1C(=O)N(CCCc2ccccc2)c2ccccc21	.	.	.	-4.9	.	8.3%
NC(=O)NC(=O)CC1S/C(=N/N=C/c2ccccc2)NC1=O (stereo not given)	10.6%	5.6%	7.9%	-1.8	8.1%	22.8%
Oc1ccc2ccccc2c1C=Nc1ccccc1Br	.	.	.	-4.0	.	-17.6%
O=C1c2cccnc2C(Nc2ccccc2Br)N1Cc1ccco1 (stereo not given)	-11.1%	-3.2%	-4.5%	1.5	25.1µM*	56.2µM*
COc1ccccc1NC(=O)c1ccc(-c2ccccc2[N+](=O)[O-])o1	-41.0%	50.1%	8.1%	2.9	7.94µM*	16.1%
COc1ccc(/C=C2/SC(c3ccc(C)cc3)=NC2=O)cc1OC	-15.2%[46.1 µM]	86.0%	-11.4%	2.8	?	31.6µM*
O=C(CCc1ccccc1)Nc1ccc(S(=O)(=O)N2CCCC2)cc1	19.5%	11.1%	-10.9%	-0.1	12.6µM*	-8.5%
CCC(=O)N1CCN(c2ccc(Cl)cc2NC(=O)Cc2ccc(Cl)cc2)CC1	?	-13.3%	-0.8%	-2.7	?	13.4%
COc1cc(SC)ccc1C(=O)N1CCN(c2ccc(O)cc2)CC1	-6.6%	3.9%	?	-5.3	?	56.2µM*
c1cncc(-c2cc(-c3cc(-c4cccnc4)n[nH]3)[nH]n2)c1	.	5.4%[14.2 µM]	.	.	25.1%[13.5 µM]	.
COc1cccc2c1cc1c(=O)n(CC(=O)N3CCC(C)CC3)nc(C)n12	.	.	.	.	.	6.0%
CN(C)c1ccc(/C=N\NC(=O)c2cccc3cc[nH]c23)cc1	?	-1.4%	?	-3.1	.	-3.5%
O=C(Oc1ccc(NC2=C(Cl)C(=O)c3ccccc3C2=O)cc1)c1ccc([N+](=O)[O-])cc1	?	1.7%	9.5%	-15.6	4.3%	-3.7%
CC1=NN2C(=N)/C(=C\c3cc(C)n(-c4cccc(C)c4)c3C)C(=O)N=C2S1	12.6µM*	10.8%	?	14.3	.	-17.5%
O=c1[nH]c(CSc2cccc[n+]2[O-])nc2ccccc12	?	5.5%	0.8%	-0.7	.	44.7µM*
O=C(N/N=C/c1ccc([N+](=O)[O-])cc1)c1cccs1	-4.5%	12.5%	-3.5%	1.4	-4.4%	-8.1%
O=C(Nc1ccc2c(c1)C(=O)OC2)c1ccccc1Cl	.	.	.	2.6	.	4.4%
Cc1ccc(CCNC(=O)CN(C)S(=O)(=O)c2ccc3c(c2)c(=O)n(C)c(=O)n3C)cc1	-22.4%[46.1 µM]	-6.6%	7.8%	1.2	12.6µM*	12.8%
CN(Cc1ccccc1)/C(=N/O)c1cccc(Cl)c1	.	.	.	0.6	.	7.7%
COC(=O)c1sc(NC(=O)Cc2cccs2)nc1C	-10.3%[46.1 µM]	20.6%	-4.3%	2.7	12.6µM*	14.5%
Oc1ccc(NCc2cccc(OCc3ccccc3)c2)cc1	-8.4%	-18.4%	4.47µM*	-30.3*	?	?
c1cnc2c(c1)ccc1cccnc12	5.4%[46.1 µM]	6.2%[14.2 µM]	25.1µM*	-66.3*!	9.7%[13.5 µM]	2.51µM*
Cc1ccc(-c2nn3c(C)nnc3s2)cc1NC(=O)c1ccc(-c2cccc(Cl)c2)o1	-13.6%[46.1 µM]	157.1%	-16.1%	2.1	?	22.4µM*
C=CCN=c1scc(C)n1/N=C/c1ccc(O)c(O)c1	-19.5%	-23.0%	15.8µM*	-9.6	22.4µM*	31.6µM*
SMILES	NPSR antagonist	GoLoco inh red	JMJD2E inh	FBPA coupling cs	ALDH1A1 inh	Sfp PPTase inh
CN1CCN(NC(=O)c2ccc(Cl)s2)CC1	6.4%	0.9%	6.6%	3.8	3.4%	25.3%
O=C(N/N=C\C=C\c1ccco1)c1cncc(Br)c1	-15.8%	7.7%	-24.3%	-10.8	.	39.8µM*
CCCC[C@]12Cc3cc(C#N)ccc3C(O1)c1c(cc(-c3ccccc3)oc1=O)O2	.	.	.	0.6	.	3.3%
CC(C)NC(=O)c1nn2c(C(F)(F)F)cc(-c3ccco3)nc2c1Cl	-10.0%	11.4%	?	1.0	-1.2%	13.1%
Cc1cccc(N2C(=O)CCC2=O)n1	9.7%	-0.3%	10.8%	-2.4	14.3%	18.7%
CC(C)c1[nH]nc2c1C(C1C=CCCC1)C(C#N)=C(N)O2 (stereo not given)	-21.2%	5.5%	1.6%	0.7	14.1µM*	2.0%
COc1cc(C(=O)O/N=C2/C=C(C)C(=O)C=C2C)cc(OC)c1OC	-31.3%	-11.7%	3.4%	-9.7	5.9%	5.6%
CCOC(=O)C1CCN(C(=O)CCCN2C(=O)c3ccccc3C2=O)CC1	-3.8%[46.1 µM]	-5.0%	3.9%	-0.8	?	-2.0%
C=CCn1c(SCC(C)=O)nc2scc(-c3ccc(C)o3)c2c1=O	.	.	.	1.8	.	50.1µM*
O=C(COC(=O)c1ccc(S(=O)(=O)NCc2ccco2)cc1)NC1CCCCCC1	-8.4%[46.1 µM]	-10.2%	-2.3%	4.9	-3.4%	56.2µM*
Cc1c(Cc2ccccc2)c(=O)oc2cc(O)ccc12	?	3.9%	?	15.5	.	-2.3%
COc1ccc(C(c2c(C)n(C)n(-c3ccccc3)c2=O)c2c(C)n(C)n(-c3ccccc3)c2=O)c(OC)c1OC	.	.	.	-2.7	.	13.2%
O=c1ccc2cc(O)c(O)cc2o1	8.6%	-54.9%	?	1.4	?	56.2µM*!
CC[n+]1c(/C=C/N(C)c2ccccc2)oc2ccc(F)cc21	11.5%	-0.5%	?	-29.4	14.1µM*	50.1µM*
O=C(O)c1ccc2c(c1)C(=O)N([C@H](Cc1c3ccccc3cc3ccccc13)C(=O)O)C2=O	.	.	.	6.2	.	15.4%
Cc1ccc([N+](=O)[O-])c(OCCN2CCc3ccccc3C2)c1	.	.	.	-1.1	.	-27.8%
CCOc1cc2nc(-c3ccc(OC)c(OC)c3)nc(NCCCN3CCOCC3)c2cc1OC	-3.2%[46.1 µM]	1.9%	?	-6.5	?	-16.1%
Cc1ccc(OCCN2C(=O)C(=O)c3cccc(C)c32)cc1	-3.2%	4.8%	14.4%	-0.3	0.199µM*	14.6%
Cn1c(SCC(=O)c2ccccc2)nnc1C1CC1	-8.3%[46.1 µM]	2.0%	-10.6%	1.4	?	56.2µM*
Cc1nn(C)cc1/C=N/NC(=S)Nc1ccccc1	2µM*	3.0%	?	-1.8	25.1µM*	25.1µM*
Cc1ccc(N(CC(=O)NC2CCCCC2)C(=O)CNC(=O)c2ccco2)cc1F	.	.	.	0.3	.	12.9%
Cc1cc(C)c2nc(NC(=O)[C@@H](NC(=O)c3cccc(S(=O)(=O)N4CCOCC4)c3)C(C)C)sc2c1	-20.2%	2.3%	3.7%	-14.8	0.1%	-5.3%
